# Test results as given in PubChem BioAssay (NCI).
# Compounds without any hit were thinned out: in the full panel of roughly 79,000, 15% have a hit. Unmarked numbers belong to inactive results. Calls of active or inactive are those of the source. No stated cut-off is given here; in the data, active means growth inhibition above about 70%; inactive means the rest.
# Key:
# [1] = NCI Yeast Anticancer Drug Screen. Data for the rad50 strain (AID 155);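 further: 0% = growth of vehicle-only cultures of the same strain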; details: S. cerevisiae rad50 strain growth inhibition, hits give high values
# Outline: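 Inhibition values express reduced yeast growth in compound-treated cultures relative to vehicle-treated controls.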
# [2] = NCI Yeast Anticancer Drug Screen. Data for the mec2-1 strain (AID 157); details: S. cerevisiae mec2-1 strain, hits give high values
# Outline: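 Growth inhibition is read against vehicle-treated controls after compound exposure of the mec2-1 yeast strain, which is defective in DNA damage repair or cell cycle control.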
# [3] = NCI Yeast Anticancer Drug Screen. Data for the sgs1 mgt1 strain (AID 161);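 further: 0% = growth of cultures given vehicle only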; details: S. cerevisiae sgs1 mgt1 strain, hits give high values
# Outline: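 Growth of a repair-deficient yeast mutant was monitored after compound treatment and expressed as inhibition relative to vehicle-treated cultures.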
# [4] = NCI Yeast Anticancer Drug Screen. Data for the cln2 rad14 strain (AID 165);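 further: 0% = growth equal to vehicle treated cultures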; details: S. cerevisiae cln2 rad14 strain, hits give high values
# Outline: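 Growth inhibition, relative to vehicle-treated controls, is the read-out. The test organism is a yeast strain with defined genetic alterations, cln2 rad14.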
# [5] = NCI Yeast Anticancer Drug Screen. Data for the bub3 strain (AID 167); details: S. cerevisiae bub3 mutant strain, hits give high values
# Outline: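 Steps: expose the mutant yeast strain to compound; grow alongside vehicle-treated cultures; measure growth; express inhibition against the vehicle cultures.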
# [6] = NCI Yeast Anticancer Drug Screen. Data for the mlh1 rad18 strain (AID 175); details: S. cerevisiae mlh1 rad18 strain growth inhibition, hits give high values
# Outline: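 Cells of a genetically altered yeast strain, deficient in DNA damage repair, were treated with compound. Their growth was then compared with that of vehicle-treated cultures to give inhibition.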
# [7] = at 5.0 µM (retest, dose inferred, filed as 0.5)
# [8] = at 50.0 µM (retest, dose inferred, filed as 5.0)
Compound,"growth inhibition [1, 7]","growth inhibition [1, 8]",growth inhibition ([1]; at 50.0 µM),"growth inhibition [2, 7]","growth inhibition [2, 8]",growth inhibition ([2]; at 50.0 µM),"growth inhibition [3, 7]","growth inhibition [3, 8]",growth inhibition ([3]; at 50.0 µM),"growth inhibition [4, 7]","growth inhibition [4, 8]",growth inhibition ([4]; at 50.0 µM),"growth inhibition [5, 7]","growth inhibition [5, 8]",growth inhibition ([5]; at 50.0 µM),"growth inhibition [6, 7]","growth inhibition [6, 8]",growth inhibition ([6]; at 50.0 µM)
CC(c1ccccc1)[P+](c1ccccc1)(c1ccccc1)c1ccccc1 (configuration not stated),5%,97% (active),97.8% (active),13%,97% (active),97.5% (active),11%,98% (active),97.7% (active),-4%,95% (active),96.8% (active),6%,99% (active),96.1% (active),16%,97% (active),98% (active)
COc1ccc(C(CN2CCOCC2)C(C)=O)cc1OC (configuration not stated),7%,81% (active),72.4% (active),12%,93% (active),70.1% (active),13%,85% (active),88.5% (active),7%,40%,23.6%,10%,92% (active),69.7%,5%,93% (active),87.2% (active)
COc1ccc(C2c3cc4c(cc3OC(O)C2C)OCO4)c(OC)c1 (configuration not stated),-2%,96% (active),85.6% (active),1%,95% (active),58.5%,5%,95% (active),83.8% (active),-8%,89% (active),68.9%,-4%,88% (active),68.8%,-5%,97% (active),87.5% (active)
CC(C)NC(=O)OCCN=C1c2ccccc2CCc2ccccc21,-17%,95% (active),76.4% (active),-32%,96% (active),78.8% (active),-46%,89% (active),77.5% (active),-26%,60%,61.5%,-62%,97% (active),81.5% (active),-11%,95% (active),68.8%
CCOC(=O)/C(C)=N/Nc1cc(Cl)ccc1O,0%,55%,95.5% (active),4%,32%,94% (active),4%,42%,58%,-62%,51%,70.8% (active),-6%,-15%,34.5%,7%,63%,88.8% (active)
CCCCCOC(=O)c1ccc(O)cc1,-3%,98% (active),-3.65%,7%,100% (active),36%,2%,99% (active),51.2%,-9%,97% (active),13.1%,32%,99% (active),88.9% (active),3%,99% (active),15.4%
Cc1ccc(Nc2nc3nc[nH]c3c(=O)[nH]2)cc1CO,2%,13%,-4.35%,10%,2%,-12.4%,-12%,14%,-0.6%,-2%,-4%,0%,2%,-4%,-8.75%,15%,7%,4.8%
Cn1cnc(=S)c2[nH]cnc21,-1%,-2%,10.9%,-3%,-4%,-0.45%,-2%,-5%,-4.55%,-2%,-4%,59.6%,0%,-5%,-8.5%,-4%,-1%,4.05%
Cc1nc(-c2ccc(N=Cc3ccc(N(CCOS(C)(=O)=O)CCOS(C)(=O)=O)cc3)cc2)cs1,1%,46%,46.5%,-24%,9%,7.75%,-2%,17%,21.1%,-2%,33%,-45.7%,-3%,-10%,-2.55%,12%,54%,71.8% (active)
O=C(CCC1OCCO1)Nc1cc(NCc2ccccc2)ccc1OCc1ccccc1,1%,48%,71.2% (active),2%,69%,57%,-173%,73% (active),89.4% (active),0%,16%,43.7%,0%,39%,65%,16%,68%,70.2% (active)
CCCCCCCCC(=O)Cl,11%,82% (active),74.4% (active),9%,61%,47.9%,10%,64%,77.5% (active),6%,38%,27.1%,0%,77% (active),69.3%,6%,69%,88.3% (active)
COc1cc(CC(=O)O)c(Cc2ccc3c(c2)Cc2ccccc2-3)cc1OC,-7%,94% (active),49%,4%,77% (active),53.5%,-1%,92% (active),52.1%,6%,91% (active),88.7% (active),-7%,95% (active),94.5% (active),2%,88% (active),47.6%
Cc1ccc(-c2c(C#N)c(-c3ccc(Cl)cc3)c(C#N)c(=O)n2NS(=O)(=O)c2ccccc2)cc1,38%,50%,63.2%,34%,59%,71% (active),28%,58%,69%,53%,60%,63.6%,52%,64%,71% (active),31%,49%,74.3% (active)
c1cc2ccc1C1NCCCN1CCN1CCCNC1c1ccc(cc1)C1NCCCN1CCN1CCCNC21 (configuration not stated),3%,-11%,-8.3%,-19%,-2%,-22.6%,-14%,3%,-2%,-25%,-8%,53.2%,-1%,-1%,4.1%,-28%,-14%,-31.4%
C=[CH][Sn]([CH]=C)([S]c1cccc2cccnc12)[S]c1cccc2cccnc12,12%,99% (active),92% (active),16%,100% (active),91.5% (active),27%,99% (active),92.3% (active),16%,99% (active),75.5% (active),19%,94% (active),83.7% (active),18%,99% (active),91.8% (active)
CC1(C)/C=C/C2=Nc3cc(Br)c(Br)c(Br)c3C23CC(=O)N3/C=C(\Cl)c2nc(Br)[nH]c21 (configuration not stated),22%,97% (active),92% (active),15%,96% (active),93.8% (active),32%,98% (active),93.8% (active),29%,98% (active),91.7% (active),12%,98% (active),93% (active),-11%,98% (active),92.5% (active)
[O-][n+]1c2c(cc3ccccc31)Cc1ccccc1-2,2%,31%,21.7%,3%,19%,35%,-3%,5%,-22.6%,4%,3%,20.4%,7%,29%,24.4%,3%,20%,30.7%
Cc1[nH]c2ccccc2c1C1=CC2(C)Nc3ccccc3C2C(C)(C)C1 (configuration not stated),-4%,26%,90.2% (active),2%,-1%,93.8% (active),-4%,23%,92.3% (active),2%,-4%,93.5% (active),10%,79% (active),94.8% (active),-1%,28%,94.7% (active)
C#CC(CC(C)CC(C)(C)C)NC (configuration not stated),2%,91% (active),97.2% (active),2%,58%,85.5% (active),0%,97% (active),96.8% (active),7%,53%,76% (active),2%,86% (active),92.3% (active),1%,73% (active),96% (active)
